Reference: paper PMC7862700, “An all-to-all approach to the identification of sequence-specific readers for epigenetic DNA modifications on cytosine”

What was measured:
Test in all cases: DAPPL (digital affinity profiling via proximity ligation, sequencing); 10 mM Tris-HCl pH 7.5, 50 mM NaCl, 1 mM DTT, 4% glycerol, room temperature, 30 min; GST-TFs on glutathione beads, 16-mer random dsDNA library, 0.1% formaldehyde crosslink after washing; high values mean tight binding
FEV = target: T1, FEV (Homo sapiens, UniProt Q99581 1-238); settings: protein: recombinant; tags: N-terminal GST; dsDNA, one strand shown
T1 sequence: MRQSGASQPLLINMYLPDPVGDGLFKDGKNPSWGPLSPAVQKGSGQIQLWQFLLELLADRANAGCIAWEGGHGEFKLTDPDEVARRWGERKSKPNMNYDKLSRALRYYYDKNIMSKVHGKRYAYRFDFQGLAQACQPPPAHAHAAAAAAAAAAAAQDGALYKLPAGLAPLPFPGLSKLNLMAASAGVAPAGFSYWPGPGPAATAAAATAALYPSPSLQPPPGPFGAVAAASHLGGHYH
In short: (§1)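 Human transcription factors were made in yeast as GST fusions, captured on glutathione beads and barcoded with DNA. With a tag-only sample included, the pool was incubated with 200 nmole of a random double-stranded 16-mer DNA library in Tris/NaCl/DTT/glycerol buffer at room temperature for 30 min, then crosslinked with 0.1% formaldehyde after washing, ligated by proximity, amplified and sequenced. For binding signal, each hexamer's read frequency for a factor is divided by its frequency for the tag-only sample.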

ETV5 = ETV5 (Homo sapiens, UniProt P41161 1-510); settings: protein: recombinant; tags: N-terminal GST; dsDNA, one strand shown
Chain of ETV5 (P41161 whole entry): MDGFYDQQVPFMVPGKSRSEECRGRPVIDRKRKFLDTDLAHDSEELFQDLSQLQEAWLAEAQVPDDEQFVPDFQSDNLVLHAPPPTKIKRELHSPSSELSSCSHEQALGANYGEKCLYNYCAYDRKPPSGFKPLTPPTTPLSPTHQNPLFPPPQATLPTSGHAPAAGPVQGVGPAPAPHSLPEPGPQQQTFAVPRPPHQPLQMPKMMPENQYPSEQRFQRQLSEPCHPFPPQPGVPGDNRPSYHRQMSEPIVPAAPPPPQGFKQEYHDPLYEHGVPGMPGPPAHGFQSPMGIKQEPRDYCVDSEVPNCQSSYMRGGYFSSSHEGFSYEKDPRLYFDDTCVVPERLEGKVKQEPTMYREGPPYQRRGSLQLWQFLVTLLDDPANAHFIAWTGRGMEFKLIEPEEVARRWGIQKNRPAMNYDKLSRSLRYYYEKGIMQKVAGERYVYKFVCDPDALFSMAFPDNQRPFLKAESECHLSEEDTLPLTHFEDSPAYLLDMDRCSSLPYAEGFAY
In short: as §1

HSF1 = HSF1 (Homo sapiens, UniProt Q00613 1-529); settings: protein: recombinant; tags: N-terminal GST; chain copies: 3; dsDNA, one strand shown
Chain of HSF1 (Q00613 whole entry): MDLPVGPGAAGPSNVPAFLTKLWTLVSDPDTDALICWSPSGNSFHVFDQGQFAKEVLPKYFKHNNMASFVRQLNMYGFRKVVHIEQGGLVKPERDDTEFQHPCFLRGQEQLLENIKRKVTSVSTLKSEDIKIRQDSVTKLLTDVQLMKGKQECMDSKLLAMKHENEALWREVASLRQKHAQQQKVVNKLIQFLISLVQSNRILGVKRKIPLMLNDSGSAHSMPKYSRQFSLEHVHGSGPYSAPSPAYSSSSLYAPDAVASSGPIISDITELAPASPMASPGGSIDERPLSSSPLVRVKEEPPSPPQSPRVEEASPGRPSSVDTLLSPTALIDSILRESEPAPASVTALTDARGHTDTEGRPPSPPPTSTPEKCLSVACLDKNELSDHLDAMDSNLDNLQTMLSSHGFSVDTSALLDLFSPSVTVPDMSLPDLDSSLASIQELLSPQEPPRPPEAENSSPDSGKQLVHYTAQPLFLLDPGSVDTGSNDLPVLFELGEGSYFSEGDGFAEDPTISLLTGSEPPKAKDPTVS
In short: as §1

SPIC = target: T2, SPIC (Homo sapiens, UniProt Q8N5J4 1-248); settings: protein: recombinant; tags: N-terminal GST; dsDNA, one strand shown
T2 sequence: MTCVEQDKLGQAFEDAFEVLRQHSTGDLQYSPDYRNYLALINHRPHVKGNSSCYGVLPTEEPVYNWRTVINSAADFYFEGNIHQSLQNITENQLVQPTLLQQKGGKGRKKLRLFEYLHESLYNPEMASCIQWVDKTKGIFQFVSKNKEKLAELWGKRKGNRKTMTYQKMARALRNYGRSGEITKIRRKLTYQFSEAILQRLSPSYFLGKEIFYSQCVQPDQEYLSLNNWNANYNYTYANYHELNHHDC
In short: as §1

ELF4 = ELF4 (Homo sapiens, UniProt Q99607 1-663); settings: protein: recombinant; tags: N-terminal GST; dsDNA, one strand shown
Chain of ELF4 (Q99607 whole entry): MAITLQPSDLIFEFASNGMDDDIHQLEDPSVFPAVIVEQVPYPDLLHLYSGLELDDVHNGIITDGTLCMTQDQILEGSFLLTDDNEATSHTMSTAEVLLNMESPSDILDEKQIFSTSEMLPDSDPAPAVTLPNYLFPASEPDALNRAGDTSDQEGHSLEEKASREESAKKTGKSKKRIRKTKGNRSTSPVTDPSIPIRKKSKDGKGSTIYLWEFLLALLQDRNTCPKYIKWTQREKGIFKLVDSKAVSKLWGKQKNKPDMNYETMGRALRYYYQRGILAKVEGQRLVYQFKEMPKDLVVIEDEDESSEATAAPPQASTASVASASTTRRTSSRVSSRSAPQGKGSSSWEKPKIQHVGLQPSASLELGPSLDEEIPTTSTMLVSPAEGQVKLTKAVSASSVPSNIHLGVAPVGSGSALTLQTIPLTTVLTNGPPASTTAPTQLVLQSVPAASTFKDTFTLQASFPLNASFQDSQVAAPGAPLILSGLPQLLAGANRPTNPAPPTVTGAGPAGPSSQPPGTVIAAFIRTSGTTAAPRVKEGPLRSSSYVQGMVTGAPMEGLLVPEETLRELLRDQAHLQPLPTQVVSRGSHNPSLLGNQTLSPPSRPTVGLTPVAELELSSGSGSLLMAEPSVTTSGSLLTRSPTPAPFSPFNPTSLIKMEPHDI
In short: as §1

ELK4 = target: T3, ELK4 (Homo sapiens, UniProt P28324-2 1-405); settings: protein: recombinant; tags: N-terminal GST; dsDNA, one strand shown
T3 sequence: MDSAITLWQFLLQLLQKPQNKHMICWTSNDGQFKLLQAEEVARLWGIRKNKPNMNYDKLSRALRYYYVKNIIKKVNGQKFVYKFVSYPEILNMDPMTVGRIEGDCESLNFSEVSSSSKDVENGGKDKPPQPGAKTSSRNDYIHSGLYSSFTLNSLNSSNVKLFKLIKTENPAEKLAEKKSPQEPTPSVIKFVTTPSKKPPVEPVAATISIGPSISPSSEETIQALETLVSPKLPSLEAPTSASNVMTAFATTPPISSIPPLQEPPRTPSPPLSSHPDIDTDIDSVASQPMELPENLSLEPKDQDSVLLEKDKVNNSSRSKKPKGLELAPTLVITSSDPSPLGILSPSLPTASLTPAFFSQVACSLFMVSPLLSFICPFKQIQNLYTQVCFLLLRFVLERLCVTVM
In short: as §1

ETV2 = target: T4, ETV2 (Homo sapiens, UniProt O00321 1-342); settings: protein: recombinant; tags: N-terminal GST; dsDNA, one strand shown
T4 sequence: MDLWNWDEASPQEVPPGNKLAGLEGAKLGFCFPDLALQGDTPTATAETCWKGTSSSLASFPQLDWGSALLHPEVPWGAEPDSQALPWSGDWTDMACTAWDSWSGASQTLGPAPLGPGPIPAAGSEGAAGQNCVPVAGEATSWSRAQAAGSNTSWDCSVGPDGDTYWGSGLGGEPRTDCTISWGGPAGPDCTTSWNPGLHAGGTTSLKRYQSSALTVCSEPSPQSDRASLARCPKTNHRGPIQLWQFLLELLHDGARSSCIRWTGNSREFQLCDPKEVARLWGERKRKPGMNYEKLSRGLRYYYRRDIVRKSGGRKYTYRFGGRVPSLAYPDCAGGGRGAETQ
In short: as §1

ELF3 = target: T5, ELF3 (Homo sapiens, UniProt P78545 1-371); settings: protein: recombinant; tags: N-terminal GST; dsDNA, one strand shown
T5 sequence: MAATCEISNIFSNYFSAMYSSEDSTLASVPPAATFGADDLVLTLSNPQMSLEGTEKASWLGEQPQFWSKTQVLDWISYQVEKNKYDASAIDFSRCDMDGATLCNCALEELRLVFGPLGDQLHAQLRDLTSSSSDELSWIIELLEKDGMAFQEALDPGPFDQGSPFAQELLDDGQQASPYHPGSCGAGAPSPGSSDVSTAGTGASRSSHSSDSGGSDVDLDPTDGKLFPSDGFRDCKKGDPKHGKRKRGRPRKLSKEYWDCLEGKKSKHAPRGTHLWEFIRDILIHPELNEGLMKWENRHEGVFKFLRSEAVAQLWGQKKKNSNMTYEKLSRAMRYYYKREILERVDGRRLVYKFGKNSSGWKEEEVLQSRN
In short: as §1

CRX = CRX (Homo sapiens, UniProt O43186 1-299); settings: protein: recombinant; tags: N-terminal GST; dsDNA, one strand shown
Chain of CRX (O43186 whole entry): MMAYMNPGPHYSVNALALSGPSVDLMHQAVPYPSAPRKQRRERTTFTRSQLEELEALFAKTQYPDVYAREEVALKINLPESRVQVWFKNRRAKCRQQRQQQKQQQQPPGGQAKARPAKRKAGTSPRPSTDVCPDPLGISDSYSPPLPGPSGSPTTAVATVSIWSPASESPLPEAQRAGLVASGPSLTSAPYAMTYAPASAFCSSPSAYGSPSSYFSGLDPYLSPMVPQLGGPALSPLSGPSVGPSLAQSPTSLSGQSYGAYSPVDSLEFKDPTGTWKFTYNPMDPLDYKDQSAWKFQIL
In short: as §1

ETV1 = ETV1 (Homo sapiens, UniProt P50549 1-477); settings: protein: recombinant; tags: N-terminal GST; dsDNA, one strand shown
Chain of ETV1 (P50549 whole entry): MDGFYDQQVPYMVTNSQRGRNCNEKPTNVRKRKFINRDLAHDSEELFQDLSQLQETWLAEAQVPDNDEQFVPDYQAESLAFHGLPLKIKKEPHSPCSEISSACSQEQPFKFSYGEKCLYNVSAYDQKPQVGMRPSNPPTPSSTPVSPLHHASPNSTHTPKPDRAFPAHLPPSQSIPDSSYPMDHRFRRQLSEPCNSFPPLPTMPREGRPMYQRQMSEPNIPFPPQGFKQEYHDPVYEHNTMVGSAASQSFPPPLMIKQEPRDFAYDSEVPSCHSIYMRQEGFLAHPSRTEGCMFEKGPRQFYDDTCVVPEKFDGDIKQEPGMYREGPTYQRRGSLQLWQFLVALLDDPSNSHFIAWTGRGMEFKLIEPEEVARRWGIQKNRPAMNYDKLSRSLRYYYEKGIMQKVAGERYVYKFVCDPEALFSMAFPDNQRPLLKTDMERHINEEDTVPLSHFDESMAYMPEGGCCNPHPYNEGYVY
In short: as §1

ERF = target: T6, ERF (Homo sapiens, UniProt P50548 1-548); settings: protein: recombinant; tags: N-terminal GST; dsDNA, one strand shown
T6 sequence: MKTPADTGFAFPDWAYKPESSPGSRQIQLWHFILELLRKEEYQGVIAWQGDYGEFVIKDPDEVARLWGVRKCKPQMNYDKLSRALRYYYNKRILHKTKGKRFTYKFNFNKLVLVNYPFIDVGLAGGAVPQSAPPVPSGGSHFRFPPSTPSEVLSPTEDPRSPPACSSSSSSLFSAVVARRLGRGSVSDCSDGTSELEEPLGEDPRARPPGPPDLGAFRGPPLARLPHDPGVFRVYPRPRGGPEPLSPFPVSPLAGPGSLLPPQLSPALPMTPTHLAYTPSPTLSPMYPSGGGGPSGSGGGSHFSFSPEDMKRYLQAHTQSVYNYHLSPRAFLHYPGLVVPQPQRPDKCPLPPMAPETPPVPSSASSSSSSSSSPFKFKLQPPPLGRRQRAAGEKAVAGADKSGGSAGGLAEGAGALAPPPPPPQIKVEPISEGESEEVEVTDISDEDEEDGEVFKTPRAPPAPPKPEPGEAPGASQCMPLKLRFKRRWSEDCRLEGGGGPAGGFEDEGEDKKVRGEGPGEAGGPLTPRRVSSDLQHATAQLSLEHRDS
In short: as §1

ETV3L = target: T7, ETV3L (Homo sapiens, UniProt Q6ZN32 1-361); settings: protein: recombinant; tags: N-terminal GST; dsDNA, one strand shown
T7 sequence: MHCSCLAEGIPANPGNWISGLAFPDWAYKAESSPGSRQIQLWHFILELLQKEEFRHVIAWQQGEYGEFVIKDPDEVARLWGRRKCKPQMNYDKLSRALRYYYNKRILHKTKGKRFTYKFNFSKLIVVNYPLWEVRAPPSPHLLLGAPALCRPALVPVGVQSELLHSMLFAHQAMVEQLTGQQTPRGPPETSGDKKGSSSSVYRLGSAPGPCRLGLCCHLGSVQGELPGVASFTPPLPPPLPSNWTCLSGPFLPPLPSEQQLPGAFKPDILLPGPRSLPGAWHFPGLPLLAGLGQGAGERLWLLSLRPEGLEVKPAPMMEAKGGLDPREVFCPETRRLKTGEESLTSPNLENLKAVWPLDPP
In short: as §1

ETS2 = target: T8, ETS2 (Homo sapiens, UniProt P15036 1-469); settings: protein: recombinant; tags: N-terminal GST; dsDNA, one strand shown
T8 sequence: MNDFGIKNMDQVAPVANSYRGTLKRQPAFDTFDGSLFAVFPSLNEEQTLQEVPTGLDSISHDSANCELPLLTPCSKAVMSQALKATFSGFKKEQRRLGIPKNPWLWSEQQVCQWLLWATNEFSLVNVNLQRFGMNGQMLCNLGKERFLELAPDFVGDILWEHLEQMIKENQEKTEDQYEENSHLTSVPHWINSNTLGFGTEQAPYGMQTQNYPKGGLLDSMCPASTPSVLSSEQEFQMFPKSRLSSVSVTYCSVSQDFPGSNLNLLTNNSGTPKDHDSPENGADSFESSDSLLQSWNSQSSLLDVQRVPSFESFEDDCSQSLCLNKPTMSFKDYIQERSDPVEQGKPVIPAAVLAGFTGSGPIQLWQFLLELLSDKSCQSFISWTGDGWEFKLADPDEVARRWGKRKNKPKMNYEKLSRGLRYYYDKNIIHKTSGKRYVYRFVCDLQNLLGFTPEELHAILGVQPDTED
In short: as §1

SPDEF = target: T9, SPDEF (Homo sapiens, UniProt O95238 1-335); settings: protein: recombinant; tags: N-terminal GST; dsDNA, one strand shown
T9 sequence: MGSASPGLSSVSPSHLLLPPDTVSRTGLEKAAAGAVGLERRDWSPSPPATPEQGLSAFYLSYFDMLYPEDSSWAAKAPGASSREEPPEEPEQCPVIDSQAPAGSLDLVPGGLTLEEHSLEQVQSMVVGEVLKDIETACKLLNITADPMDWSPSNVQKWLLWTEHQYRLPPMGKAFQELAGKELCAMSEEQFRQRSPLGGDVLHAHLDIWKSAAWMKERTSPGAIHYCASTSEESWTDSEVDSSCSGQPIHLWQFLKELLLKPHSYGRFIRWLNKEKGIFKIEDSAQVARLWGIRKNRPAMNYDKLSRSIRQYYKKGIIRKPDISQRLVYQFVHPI
In short: as §1

ETV7 = target: T10, ETV7 (Homo sapiens, UniProt Q9Y603 1-341); settings: protein: recombinant; tags: N-terminal GST; dsDNA, one strand shown
T10 sequence: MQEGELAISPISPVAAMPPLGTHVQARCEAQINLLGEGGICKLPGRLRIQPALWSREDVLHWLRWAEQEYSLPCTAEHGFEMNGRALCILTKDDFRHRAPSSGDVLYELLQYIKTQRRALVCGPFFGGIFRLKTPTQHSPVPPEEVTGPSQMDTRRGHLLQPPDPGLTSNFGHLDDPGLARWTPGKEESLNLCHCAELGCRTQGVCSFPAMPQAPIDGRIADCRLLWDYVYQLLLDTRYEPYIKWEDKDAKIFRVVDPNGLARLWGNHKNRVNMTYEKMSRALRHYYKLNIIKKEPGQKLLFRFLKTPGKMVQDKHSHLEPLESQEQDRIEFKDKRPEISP
In short: as §1

ELF5 = target: T11, ELF5 (Homo sapiens, UniProt Q9UKW6-2 1-255); settings: protein: recombinant; tags: N-terminal GST; dsDNA, one strand shown
T11 sequence: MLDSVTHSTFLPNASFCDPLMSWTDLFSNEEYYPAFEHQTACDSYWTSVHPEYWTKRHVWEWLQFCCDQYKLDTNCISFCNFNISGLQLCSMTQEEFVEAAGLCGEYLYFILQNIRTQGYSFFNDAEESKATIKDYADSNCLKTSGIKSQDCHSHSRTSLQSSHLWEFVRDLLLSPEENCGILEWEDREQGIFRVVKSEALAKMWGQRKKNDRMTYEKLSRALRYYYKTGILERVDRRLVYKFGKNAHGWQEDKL
In short: as §1

ETV3 = target: T12, ETV3 (Homo sapiens, UniProt P41162-2 1-143); settings: protein: recombinant; tags: N-terminal GST; dsDNA, one strand shown
T12 sequence: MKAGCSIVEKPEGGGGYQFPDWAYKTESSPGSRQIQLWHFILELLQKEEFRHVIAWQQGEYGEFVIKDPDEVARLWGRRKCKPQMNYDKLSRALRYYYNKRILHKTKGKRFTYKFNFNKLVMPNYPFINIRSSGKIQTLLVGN
In short: as §1

ETV6 = ETV6 (Homo sapiens, UniProt P41212 1-452); settings: protein: recombinant; tags: N-terminal GST; dsDNA, one strand shown
Chain of ETV6 (P41212 whole entry): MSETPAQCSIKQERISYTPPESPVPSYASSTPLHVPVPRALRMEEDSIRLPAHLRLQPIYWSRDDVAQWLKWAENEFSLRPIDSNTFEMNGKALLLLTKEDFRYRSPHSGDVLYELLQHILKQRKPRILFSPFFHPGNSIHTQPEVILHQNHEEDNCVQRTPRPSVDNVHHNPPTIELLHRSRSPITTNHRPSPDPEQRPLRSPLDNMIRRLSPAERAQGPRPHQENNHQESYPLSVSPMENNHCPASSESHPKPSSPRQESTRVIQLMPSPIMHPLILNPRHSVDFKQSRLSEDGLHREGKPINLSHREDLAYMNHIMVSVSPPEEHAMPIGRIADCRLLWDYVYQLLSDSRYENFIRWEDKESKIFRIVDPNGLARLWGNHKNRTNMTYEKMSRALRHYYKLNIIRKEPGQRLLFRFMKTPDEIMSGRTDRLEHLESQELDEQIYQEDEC
In short: as §1

Sequence: CACAAG
- binding signal (FEV): 1.08 fold enrichment (6-mer frequency, TF over GST control)
- binding signal (ETV5): 1.13 fold enrichment (6-mer frequency, TF over GST control)
- binding signal (HSF1): 1.06 fold enrichment (6-mer frequency, TF over GST control)
- binding signal (SPIC): 1.09 fold enrichment (6-mer frequency, TF over GST control)
- binding signal (ELF4): 1.2 fold enrichment (6-mer frequency, TF over GST control)
- binding signal (ELK4): 1.07 fold enrichment (6-mer frequency, TF over GST control)
- binding signal (ETV2): 1.11 fold enrichment (6-mer frequency, TF over GST control)
- binding signal (ELF3): 1.17 fold enrichment (6-mer frequency, TF over GST control)
- binding signal (CRX): 1.01 fold enrichment (6-mer frequency, TF over GST control)
- binding signal (ETV1): 1.18 fold enrichment (6-mer frequency, TF over GST control)
- binding signal (ERF): 1.13 fold enrichment (6-mer frequency, TF over GST control)
- binding signal (ETV3L): 1.16 fold enrichment (6-mer frequency, TF over GST control)
- binding signal (ETS2): 1.22 fold enrichment (6-mer frequency, TF over GST control)
- binding signal (SPDEF): 1.07 fold enrichment (6-mer frequency, TF over GST control)
- binding signal (ETV7): 1.05 fold enrichment (6-mer frequency, TF over GST control)
- binding signal (ELF5): 1.11 fold enrichment (6-mer frequency, TF over GST control)
- binding signal (ETV3): 1.16 fold enrichment (6-mer frequency, TF over GST control)
- binding signal (ETV6): 1.14 fold enrichment (6-mer frequency, TF over GST control)
